# The panel holds about 79,000 compounds, 15% with a hit somewhere; the sample as a whole holds those more often. A number with no mark means an inactive call. Calls of active or inactive are those of the source. No stated cut-off is given here; in the data, active means growth inhibition above about 70%; inactive means the rest.
# Tests used:
# [1] = NCI Yeast Anticancer Drug Screen. Data for the rad50 strain (AID 155);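 further: 0% = growth of vehicle-only cultures of the same strain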; details: S. cerevisiae rad50 strain growth inhibition, stronger effect = higher value
# In short: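 Readout: growth inhibition relative to vehicle-treated cultures. Compound exposure was carried out in a genetically defined yeast strain deficient in DNA damage repair.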
# [2] = NCI Yeast Anticancer Drug Screen. Data for the mec2-1 strain (AID 157); details: S. cerevisiae mec2-1 strain, stronger effect = higher value
# In short: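 mec2-1 yeast strain, carrying an alteration in DNA damage repair or cell cycle control, was exposed to compounds; growth inhibition was measured relative to vehicle-treated controls.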
# [3] = NCI Yeast Anticancer Drug Screen. Data for the sgs1 mgt1 strain (AID 161);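 further: 0% = growth of cultures given vehicle only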; details: S. cerevisiae sgs1 mgt1 strain, stronger effect = higher value
# In short: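 Compounds are added to genetically altered yeast, and growth is compared with cultures given vehicle alone to give percent inhibition.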
# [4] = NCI Yeast Anticancer Drug Screen. Data for the cln2 rad14 strain (AID 165);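 further: 0% = growth equal to vehicle treated cultures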; details: S. cerevisiae cln2 rad14 strain, stronger effect = higher value
# In short: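 Yeast carrying cln2 and rad14 alterations (cell cycle control and DNA damage repair) were exposed to compounds. Growth inhibition was measured against vehicle-treated controls.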
# [5] = NCI Yeast Anticancer Drug Screen. Data for the bub3 strain (AID 167); details: S. cerevisiae bub3 mutant strain, stronger effect = higher value
# In short: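 Readout: yeast growth inhibition, expressed relative to vehicle-only wells. The test organism is a mutant strain from a panel with lesions in DNA repair or checkpoint genes.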
# [6] = NCI Yeast Anticancer Drug Screen. Data for the mlh1 rad18 strain (AID 175); details: S. cerevisiae mlh1 rad18 strain growth inhibition, stronger effect = higher value
# In short: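 Growth inhibition of the yeast strain was measured after compound exposure and expressed relative to vehicle-treated controls. The strain carries defined defects in DNA damage repair.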
# [7] = at 5.0 µM (retest, dose inferred, filed as 0.5)
# [8] = at 50.0 µM (retest, dose inferred, filed as 5.0)
Structure (SMILES),"growth inhibition [1, 7]","growth inhibition [1, 8]",growth inhibition ([1]; at 50.0 µM),"growth inhibition [2, 7]","growth inhibition [2, 8]",growth inhibition ([2]; at 50.0 µM),"growth inhibition [3, 7]","growth inhibition [3, 8]",growth inhibition ([3]; at 50.0 µM),"growth inhibition [4, 7] [%]","growth inhibition [4, 8]",growth inhibition ([4]; at 50.0 µM),"growth inhibition [5, 7]","growth inhibition [5, 8]",growth inhibition ([5]; at 50.0 µM),"growth inhibition [6, 7]","growth inhibition [6, 8]",growth inhibition ([6]; at 50.0 µM)
OC(COc1ccc(Cl)cc1)COc1ccc(Cl)cc1,0%,92% (active),98.4% (active),-3%,91% (active),99.4% (active),-3%,86% (active),99.4% (active),-19,86% (active),99% (active),-8%,92% (active),99.5% (active),0%,93% (active),99.3% (active)
O=C(O)C(Br)C(Br)C(=O)Nc1ccc(Cl)c(Cl)c1 (stereo not given),91% (active),99% (active),96.3% (active),52%,99% (active),98.1% (active),85% (active),99% (active),96.8% (active),25,99% (active),84.7% (active),96% (active),100% (active),98.8% (active),48%,99% (active),96% (active)
COC(=O)c1nc(=S)[nH]c(C(=O)OC)c1C(=O)c1c(C)[nH]c2ccccc12,-7%,-2%,-25%,-3%,7%,-5.5%,2%,1%,-5.15%,1,-4%,30.7%,-6%,-7%,-2.3%,-7%,-2%,62.2%
CCOC(=O)C(=Cc1ccccc1)C(=O)OCC,20%,92% (active),73% (active),20%,91% (active),88.8% (active),9%,92% (active),92.6% (active),13,78% (active),69.5%,48%,94% (active),92.2% (active),12%,94% (active),93.3% (active)
Cc1ccc(C)c(C(=O)/C=C/C(=O)O)c1,29%,100% (active),52.5%,22%,99% (active),70.7% (active),32%,100% (active),61.5%,15,99% (active),40.6%,27%,98% (active),64.1%,42%,98% (active),65.1%
COS(=O)c1cc(Cl)cc(Cl)c1OC(=O)CSSCC(=O)Oc1c(Cl)cc(Cl)cc1S(=O)OC (stereo not given),87% (active),99% (active),98.8% (active),85% (active),99% (active),99.3% (active),95% (active),99% (active),99% (active),60,98% (active),99.3% (active),92% (active),98% (active),98.9% (active),84% (active),99% (active),99% (active)
COc1ccc(Cc2nc3ccccc3s2)cc1OC,42%,98% (active),90.3% (active),39%,99% (active),92.8% (active),61%,99% (active),93.7% (active),42,97% (active),91.9% (active),51%,99% (active),92.6% (active),73% (active),99% (active),91.8% (active)
COc1cccc(/C=C2\CCCc3ccccc3C2=O)c1,1%,20%,52.4%,7%,45%,22.3%,14%,67%,80.3% (active),-7,6%,26.6%,72% (active),87% (active),74.4% (active),10%,60%,63.6%
C(=C\N1CCCCC1)/c1nnnn1-c1ccccc1,-23%,6%,34.5%,-18%,-21%,54.1%,-31%,-18%,71.9% (active),-17,-22%,11.8%,-29%,-31%,54.6%,-4%,1%,72.7% (active)
COc1ccc2ccc3c(c2c1)CCC(C(=O)O)C3CC(=O)O (stereo not given),-9%,9%,41.9%,-17%,0%,97.5% (active),-11%,12%,43.6%,0,27%,93.8% (active),-11%,26%,77.2% (active),-30%,35%,84% (active)
